Measured values: the supplement of paper PMC3334620
Whole data set: some 33,000 sequences, median “E-score (-0.5 to 0.5)” near -0.012, cut for the highest 2% near 0.29. Only a selection was taken, and the highest values are over-represented in it overall.

What follows are sequences tested against T1, Ybr033w (UniProt P38073) (assay: PBM E-score (8-mer binding enrichment) (E-score (-0.5 to 0.5)); higher = stronger / more preferred TF binding). Conditions: protein concentration: 200 nM; construct: GST-full length.
T1 sequence: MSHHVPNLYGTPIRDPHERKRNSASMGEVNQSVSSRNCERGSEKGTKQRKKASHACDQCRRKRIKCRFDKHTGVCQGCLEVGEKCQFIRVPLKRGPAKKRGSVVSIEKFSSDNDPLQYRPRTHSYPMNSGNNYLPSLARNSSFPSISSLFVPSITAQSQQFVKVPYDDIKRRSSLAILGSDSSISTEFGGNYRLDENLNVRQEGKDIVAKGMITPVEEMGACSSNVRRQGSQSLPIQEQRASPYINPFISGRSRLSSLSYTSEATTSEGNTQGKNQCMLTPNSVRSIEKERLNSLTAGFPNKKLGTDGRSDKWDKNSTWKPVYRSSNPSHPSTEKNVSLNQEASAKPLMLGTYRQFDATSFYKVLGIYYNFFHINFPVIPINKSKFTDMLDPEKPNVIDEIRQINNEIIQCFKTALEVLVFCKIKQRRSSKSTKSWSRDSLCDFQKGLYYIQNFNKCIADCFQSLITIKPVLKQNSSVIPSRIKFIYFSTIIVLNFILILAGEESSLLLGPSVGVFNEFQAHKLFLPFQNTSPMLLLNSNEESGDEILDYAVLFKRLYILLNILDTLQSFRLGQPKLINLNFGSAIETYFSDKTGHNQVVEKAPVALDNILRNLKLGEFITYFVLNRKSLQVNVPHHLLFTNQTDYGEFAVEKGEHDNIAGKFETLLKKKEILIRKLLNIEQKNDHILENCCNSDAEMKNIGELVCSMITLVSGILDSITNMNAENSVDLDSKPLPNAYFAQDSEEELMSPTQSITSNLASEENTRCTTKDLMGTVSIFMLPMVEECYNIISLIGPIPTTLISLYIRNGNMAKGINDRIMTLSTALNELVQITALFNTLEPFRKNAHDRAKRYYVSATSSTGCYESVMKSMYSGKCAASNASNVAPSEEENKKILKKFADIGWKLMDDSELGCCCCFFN
Protocol: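 Universal 'all 10-mer' protein binding microarrays (Agilent AMADID 015681) probed with GST-tagged S. cerevisiae TFs (full-length or DBD) made by in vitro transcription/translation (PURExpress), about 100-200 nM. Bound TF was detected with fluorescent anti-GST. Each ungapped 8-mer (which stands for itself and its reverse complement) is scored by the PBM enrichment score (E-score), a modified Wilcoxon-Mann-Whitney statistic from -0.5 to +0.5, computed with the Universal PBM Analysis Suite. Scale: above 0.35 generally sequence-specific binding.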

Row | Sequence | PBM E-score
1 | GGGAACAC | 0.0998
2 | CCGTCGCC | -0.247
3 | CGATAAAC | -0.148
4 | TCAAATAA | 0.202
5 | ATTCTTAA | 0.0371
6 | ACGTTCTA | -0.0975
7 | CTATAATA | 0.156
8 | CATTGGGC | -0.222
9 | CTGGATTA | 0.309
10 | TATTACGA | 0.297
11 | AGCTGCCG | -0.115
12 | CCACTTAC | 0.0573
13 | AAAATATG | 0.299
14 | CGGATGAG | -0.0297
15 | GCGATACC | -0.236
16 | AATTCTCC | 0.293
17 | AATGTCAA | 0.00312
18 | ATTTATTA | 0.293
19 | ATATATAT | 0.141
20 | ATTTTGTA | 0.246
21 | ACTATTAA | 0.325
22 | ACATAGCG | 0.0674
23 | CTCACTTA | 0.0375
24 | ACACCAGA | 0.059
25 | ATATTACG | 0.333

Row | Sequence | PBM E-score
26 | CGAGACCC | -0.167
27 | AAATAAGG | 0.00755
28 | CAGTATCA | -0.0137
29 | GAGCCAAA | -0.113
30 | CTGCAAAC | 0.0506
31 | ATATCCAC | 0.145
32 | CCGGAATA | 0.412
33 | GGCCACCC | -0.214
34 | CCTAATAA | -0.0059
35 | CCACCGGA | 0.172
36 | TACTACTA | 0.335
37 | GGAGGGAC | -0.188
38 | CCGGATAG | 0.0368
39 | CCTTACCA | -0.00851
40 | AAGTTAAT | 0.315
41 | AAGCTAAA | 0.107
42 | CGTATAAC | 0.0815
43 | GGACACAA | 0.163
44 | ACTATTTC | 0.237
45 | ATTTCTTG | 0.198
46 | AATACAAG | 0.252
47 | ACTATTGA | 0.243
48 | AAAGGAAC | 0.163
49 | ACCACGAG | 0.0793
50 | GCTATTTA | 0.132

Row | Sequence | PBM E-score
51 | GGACCACA | -0.00774
52 | AGACTTTG | -0.0453
53 | AAAAATTC | 0.228
54 | GAATCCGA | -0.108
55 | AATGATTA | 0.251
56 | AAATCTCT | 0.152
57 | GGATAAAA | 0.397
58 | AGTGGTCA | -0.103
59 | AAAAAATA | 0.278
60 | AGGGATTA | 0.187
61 | CGGATGAA | 0.371
62 | AGTTAGAA | 0.0705
63 | AATTCCGG | 0.154
64 | TGTATTAA | 0.272
65 | ACAATTCG | 0.0965
66 | ATCAATTG | 0.252
67 | ACTATATG | 0.256
68 | ACAATTAG | 0.0047
69 | CCCCAAAC | -0.101
70 | AACTTGAG | -0.167
71 | ACAGCACA | 0.144
72 | GGATTAAA | 0.341
73 | AAAAAGCG | 0.112
74 | CGAGTGGC | -0.32
75 | CGTCCTCC | -0.314

Row | Sequence | PBM E-score
76 | AACGCTTG | -0.194
77 | GGTTCTAC | -0.0153
78 | CGGAATTC | 0.0496
79 | GTATAAAA | 0.289
80 | CCAGAAAG | 0.171
81 | AGGCGAGC | -0.174
82 | ACATAATA | 0.247
83 | CTCCTCGC | -0.257
84 | AAATTCCC | 0.0364
85 | AAAACTTA | 0.362
86 | AGTTGGAC | -0.0273
87 | GTAGTAAA | 0.188
88 | ATTCATTA | 0.263
89 | AGAATAAT | 0.163
90 | CAGCAAAC | -0.0765
91 | AGTATAAA | 0.266
92 | AGTCAAAT | 0.188
93 | ACGGGTGG | -0.171
94 | AAACGCGA | 0.0304
95 | GTGGATTA | 0.164
96 | GAATATCA | 0.259
97 | TAAAATAA | 0.261
98 | GATGCTCA | -0.113
99 | TATTTAAA | 0.301
100 | TCTAATAA | 0.291

Row | Sequence | PBM E-score
101 | ATAAATAA | 0.38
102 | AATATTAT | 0.335
103 | ATCTACTA | 0.324
104 | TTAAAAAA | 0.306
105 | GTATATAA | 0.168
106 | TGCCAACA | 0.0786
107 | AAAGATCG | -0.0193
108 | ATTAAAAC | 0.272
109 | AACCAAAT | 0.228
110 | AGCTAGAG | -0.0778
111 | ACGACCAT | -0.108
112 | ATTAACAG | 0.0928
113 | TAAATTTA | 0.289
114 | GACCTATA | 0.189
115 | GTGTTAGA | 0.0758
116 | CACTGATC | 0.0744
117 | CGACGTAG | -0.223
118 | ACTTATAC | 0.244
119 | CCTACTTC | -0.0544
120 | GGTGCACC | -0.253
121 | CAATGAAC | 0.00305
122 | CACGGTTC | -0.265
123 | AGGAAGAT | 0.323
124 | ATCCATGA | -0.0662
125 | AATTAAAG | 0.217

Row | Sequence | PBM E-score
126 | AGATCAAC | 0.0509
127 | ATATTCCG | 0.428
128 | AGTTACCG | 0.0592
129 | TCCATACA | 0.0807
130 | TCCCCTAA | -0.208
131 | ATTTCCGA | 0.247
132 | GTGATCAC | -0.181
133 | ATATTTGC | 0.222
134 | ATACAATA | 0.332
135 | CTGGATAA | 0.316
136 | GTCGGCCA | -0.277
137 | ACTAACCA | 0.11
138 | AGGTGCAG | -0.186
139 | ATGCCATG | -0.0545
140 | ATTTGTTA | 0.185
141 | CTATTTAA | 0.022
142 | ATTGAAAC | 0.164
143 | ATTTGGCC | -0.0178
144 | GTATGATA | 0.234
145 | ACGGAATG | -0.153
146 | AATAGGAG | -0.253
147 | GGTAATTA | 0.175
148 | AGGATGCA | -0.0489
149 | AGTAGTTA | 0.0431
150 | TAGATTCA | 0.0876

Row | Sequence | PBM E-score
151 | CGAAGCTC | -0.147
152 | ATAATTAC | 0.353
153 | CTCATCAG | 0.0236
154 | AACTTGAT | 0.333
155 | CCGAATAG | 0.0196
156 | TGAGGACA | 0.00432
157 | GTAAAGTA | 0.174
158 | AAGATCCG | -0.0767
159 | GTTTTATA | 0.0686
160 | GTACAGAC | -0.1
161 | GTATATTA | 0.257
162 | CCTAAATC | 0.0625
163 | CTAAAAAA | 0.267
164 | CATATTAG | 0.202
165 | GTTGTAGA | 0.00414
166 | ATTCTCCG | 0.305
167 | AAGTAATA | 0.0769
168 | ACTTATAT | 0.328
169 | ACTTCCGA | -0.0181
170 | AAAGTTGT | 0.302
171 | GACGGTCC | -0.273
172 | CTTCAGAA | -0.028
173 | ATCCATAG | -0.0877
174 | AAATTGAC | 0.108
175 | AATGCATT | 0.31

Row | Sequence | PBM E-score
176 | ATGACAAT | 0.293
177 | GATAAAGA | 0.154
178 | GTGTTCCA | -0.0466
179 | GGAAATCC | -0.00538
180 | GTGGATAA | 0.169
181 | CCGACACG | -0.213
182 | ACAAATAG | 0.167
183 | GGGTGAAA | 0.0993
184 | ACTAATAA | 0.276
185 | ACGACCAG | -0.158
186 | AATATAAG | 0.295
187 | ACGATCTA | -0.0695
188 | GAATATGA | 0.203
189 | CACCAACC | -0.105
190 | CGGGAATA | 0.246
191 | AGCTTGCC | -0.231
192 | ACAACCAG | 0.102
193 | AGGTCTGC | -0.104
194 | AAAGTTAC | 0.224
195 | GAACAAAC | 0.345
196 | ATTCAGTA | 0.13
197 | GGAATAAA | 0.296
198 | CATTTCGG | -0.0324
199 | GATAAAAA | 0.278
200 | AACAAGTC | 0.0761

Row | Sequence | PBM E-score
201 | AAATAAAA | 0.233
202 | AGTTGTTG | 0.123
203 | CATTGATC | 0.236
204 | GTGGCTGA | -0.183
205 | ATTACAAT | 0.0893
206 | AATATCGG | 0.198
207 | ATTATTAC | 0.343
208 | AAATGGCA | 0.101
209 | ACAACCAC | 0.0628
210 | ACCAAAAA | 0.332
211 | CCGGAAGC | 0.0751
212 | GAATAAGA | 0.0352
213 | AGATCAAA | 0.111
214 | ACTCCTCA | -0.135
215 | ACCTAGCA | 0.0895
216 | AAAGATCC | 0.3
217 | ATATTTCC | 0.349
218 | CTACATAA | 0.0125
219 | TAATCCGA | 0.326
220 | ACAAAGAC | 0.0319
221 | AGGAGACT | -0.0682
222 | GCGGATAA | 0.416
223 | GTATTAAC | 0.0593
224 | ATTTAATA | 0.325
